High-throughput results (PubChem BioAssay)
This excerpt belongs to a sample that is enriched for hits.
HEK293 tox – qHTS of GLP-1 Receptor Inverse Agonists: Cytotox Screen. Potency, µM (highest dose often 38.3 µM), hits mostly inhibitors. AID 624418, 2012. HEK293 cAMP-luciferase reporter cells, luminescence, 24 h. 410,000 tested, 0.13% active;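 further: loss of luciferase light is scored as toxicity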
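1536-well qHTS counterscreen of the MLSMR; 200 cells/uL, 12 h pre-incubation, 23 nL cpd, 24 h at 37 deg C 5% CO2, luciferase detection reagent, 12 min RT, luminescence. Inhibition = undesired.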
RXFP1 agonist – qHTS Assay for Agonists of the Relaxin Receptor RXFP1; Relaxin receptor 1 (Homo sapiens), Q9HBX9; Potency, µM (highest dose often 57.5 µM), hits mostly activators; 370,000 tested, 0.3% active; HEK293T-RXFP1 cAMP TR-FRET, 30 min; response scale: percent of porcine relaxin response, buffer zero; further: nearly all actives have a fitted effect of over 60% in size
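HEK293 cells stably expressing RXFP1, treated 30 min at 37C with compounds plus PDE4 inhibitor Ro 20174; cAMP measured by HTRF TR-FRET. Normalized to buffer and 29 nM porcine relaxin; EC50 by Hill fit.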
NPSR antagonist – qHTS Assay for Antagonists of the Neuropeptide S Receptor: cAMP Signal Transduction. CHO-NPSR cells, cAMP TR-FRET, antagonist mode. Potency, µM (doses to about 38.3 µM), actives largely listed as inhibitors. 220,000 tested, 1% active. AID 1461, 2008; further: nearly all actives have a fitted effect of over 50% in size
PTHR1 ag – qHTS for PTHR1 Agonists: Primary Screen. Parathyroid hormone/parathyroid hormone-related peptide receptor (Homo sapiens), Q03431. HEK293 GP2 PTHR1 cells, GloSensor cAMP luminescence, 1 h. Potency, µM (highest dose often 115 µM), hits mostly activators. 410,000 tested, 0.075% active; further: nearly all actives have a fitted effect of over 55% in size
Target sequence (Q03431 whole entry, looked up): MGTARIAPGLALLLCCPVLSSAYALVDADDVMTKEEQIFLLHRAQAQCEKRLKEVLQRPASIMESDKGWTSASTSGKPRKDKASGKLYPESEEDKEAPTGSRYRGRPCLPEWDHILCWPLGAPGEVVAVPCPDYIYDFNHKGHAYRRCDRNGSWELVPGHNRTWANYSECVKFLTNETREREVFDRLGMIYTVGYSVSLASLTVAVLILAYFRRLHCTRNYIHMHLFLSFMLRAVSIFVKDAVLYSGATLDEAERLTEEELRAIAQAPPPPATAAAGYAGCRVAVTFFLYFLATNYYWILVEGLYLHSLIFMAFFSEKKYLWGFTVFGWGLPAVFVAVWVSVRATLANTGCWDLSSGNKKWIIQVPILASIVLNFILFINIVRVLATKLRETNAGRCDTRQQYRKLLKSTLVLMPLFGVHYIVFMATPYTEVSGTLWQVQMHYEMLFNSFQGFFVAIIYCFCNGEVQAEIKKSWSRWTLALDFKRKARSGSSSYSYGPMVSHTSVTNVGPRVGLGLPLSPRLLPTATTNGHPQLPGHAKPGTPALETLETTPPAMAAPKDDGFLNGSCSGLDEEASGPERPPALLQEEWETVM
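HEK-293-derived GP2 cells expressing PTHR1 and a GloSensor cAMP reporter, 3,000/well, plated overnight, given luciferin plus IBMX (each 0.5 mM as added) for 1 h at 37 °C, then compound for 1 h at 37 °C. Luminescence was read after 15 min at room temperature.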
TSHR antag – Antagonists of the Thyroid Stimulating Hormone Receptor: HTS campaign; TSHR-expressing cells, TSH-stimulated cAMP HTRF, 2 h; stronger effect = lower value; activity change, negative = inhibition, % at 11.5 µM; 330,000 tested, 0.2% active;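 active means activity change below a set negative limit, meaning inhibition stronger than a set level, cut at about -70% in these data; inconclusive means activity change between two set negative limits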
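Cell-based HTRF cAMP assay; TSHR cells + compound, TSH EC80 (4nM final), 2 h, 37 deg C. Lysis with anti-cAMP cryptate and cAMP-d2, 30 min RT, read 665/620 nm.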
RXFP1 antag – qHTS Assay for Antagonists of the Relaxin Receptor RXFP1 | Relaxin receptor 1 (Homo sapiens), Q9HBX9 | HEK293-RXFP1, relaxin-stimulated cAMP HTRF, 30 min; stronger effect = lower value | activity change, negative = inhibition, % at 57.5 µM | 350,000 tested, 0.59% active;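 active means activity change of -60% or lower, but not beyond a set lower limit; inconclusive means change between -60% and -40%, or beyond the set limit; inactive means change above -40%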
Numbers stand for hits; – = inactive; ? = inconclusive; · = not tested or not shown; ! = a repeat was not active; [ ] = dose if it differs, or a comment. Unless noted, the call rests on the fitted dose curve; in most records, active means well fitted curve in the direction sought with a large enough effect; inconclusive means small, poorly fitted or top-dose-only effect, or another doubt; inactive means no such curve, though single readings can be large; an effect the other way counts as inactive or inconclusive.

SMILES | HEK293 tox | RXFP1 agonist | NPSR antagonist | PTHR1 ag | TSHR antag | RXFP1 antag
Cn1ncc2c(Nc3cc(C(F)(F)F)ccc3Cl)ncnc21 | – | – | · | – | · | –
CCN(CCCNC(=O)Cn1ncc2c([nH]c3ccc(C)cc32)c1=O)c1ccccc1 | – | – | · | – | – | –
O=C1NC(=S)SC1=C1CCCCCC1 | – | – | –[7.67 µM] | – | -81 | –
CC(C)(C)OC(=O)N1Cc2ccccc2C[C@H]1C(=O)NC1CCCC1 | – | – | · | – | – | –
O=C(N/N=C1\CCCCc2ccccc21)c1ccccn1 | – | – | – | – | – | -65
NC(=O)c1ccsc1NC(=O)c1ccc(S(=O)(=O)N2CCCC2)cc1 | – | – | 2µM | – | – | ·
COC(=O)c1[nH]c2ccc(C)cc2c1NC(=O)CCN1CCN(C2CCCCC2)CC1 | · | – | ? | · | – | ·
Cc1cc2c3c(c1)C(C)(c1ccccc1)CC(C)(C)N3C(=O)C21C(C#N)=C(N)OC2=C1C(=O)CC(C)(C)C2 (stereo not drawn) | – | – | 10µM | – | · | –
CCN(CC)S(=O)(=O)c1cccc(NC(=O)CC2CCCC2)c1 | – | – | · | – | – | –
C=CC(=O)N1C/C(=C/c2ccc(F)cc2)C(=O)/C(=C\c2ccc(F)cc2)C1 | ? | · | · | – | · | -80
COc1ccc(C2=NS(=O)(=O)N(C)C(C(=O)N3CCOCC3)=C2)cc1OC | – | – | · | – | – | –
COC(=O)c1ccc(-c2ccc(C(c3c(C)[nH][nH]c3=O)c3c(C)[nH][nH]c3=O)o2)cc1 | – | – | – | – | – | -87
CCc1ccc(S(=O)(=O)Nc2ccc(Br)cn2)cc1 | – | – | · | – | – | –
Cc1ccccc1CS(=O)(=O)Cc1ccc(C(=O)NCCc2ccc(Cl)cc2)o1 | – | – | · | – | · | -96
S=c1[nH]nc(-c2cccs2)n1/N=C/c1cn(-c2ccccc2)nc1-c1cccs1 | – | – | – | – | – | -83.1
Nc1cc(C(=O)O)c(N)c2c1C(=O)c1ccccc1C2=O | ? | – | 3.2µM | – | – | ?
CCC(=O)Nc1ccc(S(=O)(=O)NC[C@H]2O[C@@H](n3cc(C)c(=O)[nH]c3=O)C[C@@H]2O)cc1 | – | · | · | – | · | –
O=C1CN(S(=O)(=O)c2cc(C(=O)O)ccc2Cl)c2ccccc2N1 | – | – | · | – | -76 | –
COc1ccc(-c2csc3ncnc(Oc4cccc5ccc(C)nc45)c23)cc1 | – | – | – | – | – | –
CCCCCCCCCCCCCCCC[n+]1cccc2ccccc21 | ? | – | ? | – | – | ?
Cc1ccc2c(C)c(C(=O)NCCN3CCCC(O)C3)oc2c1C (stereo not drawn) | – | – | · | – | – | -112
C[C@@H]1CCN(C(=O)[C@H](CCCN=C(N)N)NS(=O)(=O)c2cccc3c2NC[C@H](C)C3)[C@@H](C(=O)O)C1 | · | · | · | · | · | –
CC(C)C[C@H](N)c1nnc(S(=O)(=O)Cc2cccc(F)c2)o1 | – | – | – | – | – | –
CCOC(=O)c1c(NC(=O)/C=C\C(=O)O)sc(C)c1-c1ccccc1 | – | – | – | – | – | –
COc1ccccc1CNC(=O)Cn1c(-c2cccs2)cc2cc(F)ccc21 | – | – | · | 50µM | · | –
SMILES | HEK293 tox | RXFP1 agonist | NPSR antagonist | PTHR1 ag | TSHR antag | RXFP1 antag
CC(C)N(CCCNC(=O)Cn1ncc2c([nH]c3ccccc32)c1=O)Cc1ccccc1 | – | – | · | – | – | -75!
Cc1cccc(NC(=O)CSc2nnc3scc(-c4ccccc4)n23)c1 | – | – | · | – | · | –
Cc1ccn2c(=O)nc(SCC(=O)OCc3ccccc3)nc2c1 | – | – | · | – | – | –
OC1(c2ccc(OC(F)F)cc2)CSC(=Nc2cccnc2)N1Cc1ccco1 (stereo not drawn) | – | – | – | – | – | –
Cc1cccc(NC(=S)N/N=C2/CCCCc3ccccc32)c1 | – | – | – | – | – | –
COc1ccc(NS(=O)(=O)c2cccc(C(=O)NCC(c3ccco3)N3CCCCC3)c2)cc1 (stereo not drawn) | – | – | · | – | – | -73
CC(C)C[C@H](NC(=O)OC(C)(C)C)c1nnc(SCc2ccccc2)o1 | – | – | ? | – | – | –
O=C(NCC1CC1(Cl)Cl)Nc1ccc(Cl)c(Cl)c1 (stereo not drawn) | – | – | · | – | – | -67
CCCS(=O)(=O)c1nnnn1-c1cccc(OC)c1 | ? | – | 10µM | – | – | –
CN(CC(=O)Nc1ccc(F)c(F)c1F)C(=O)CCc1nc2sc3c(c2c(=O)[nH]1)CCCC3 | – | – | · | – | – | -63
CCCN1CCN(CCCNC(=O)Cn2c(-c3cccs3)cc3cc(Cl)ccc32)CC1 | – | – | · | – | · | –
COc1ccc(C(=O)c2cn(Cc3ccccc3)c3ccccc3c2=O)cc1OC | – | – | · | – | · | –
CCOc1ccc(C(c2c(O)cc(C)n(CCOC)c2=O)N2CCC(C)CC2)cc1 (stereo not drawn) | – | – | · | – | · | –
CCc1cccc2c(C(=O)COC(=O)[C@@H]3CC(O)CN3S(=O)(=O)c3ccccc3[N+](=O)[O-])c[nH]c12 (stereo partly drawn) | – | · | · | – | – | -80
CCc1cccc2c(CCO)c[nH]c12 | · | · | · | · | · | –
CCOC(=O)c1c(NC(=O)/C=C/C(=O)O)sc(C)c1-c1ccc(C(C)(C)C)cc1 | ? | – | 10µM | – | ? | –
CCCCN(CC)CCNC(=O)c1cc2c(-c3ccc(Cl)cc3)nn(C)c2s1 | ? | – | · | – | – | -104!
CN(Cc1ccccc1Cl)C(=O)c1cc2ccccc2o1 | – | – | · | – | -102 | –
Cc1[nH]c2ccccc2c1/C=C/c1cc[n+](C)cc1 | – | – | 10µM | – | – | ·
CCc1ccc(OCC(=O)NNC(=O)c2cc(S(=O)(=O)N(C)C)ccc2N2CCCC2)cc1 | – | – | · | – | – | -114.0
N#CC(c1cccc(Cl)c1)c1ccc2c(C(F)(F)F)cc(C(F)(F)F)nc2n1 (stereo not drawn) | – | – | 10µM | – | · | –
O=C(Nc1ccc2c(c1)N(S(=O)(=O)c1cccs1)CCC2)c1c(F)cccc1Cl | – | – | · | – | – | –
Cc1cc(C)nc(N/N=C/C=C/c2ccccc2)n1 | 11µM | – | – | – | – | –
COc1cccc(CNC(=O)CN2C(=O)CSc3ccc(S(=O)(=O)N4CCOCC4)cc32)c1 | – | – | · | – | -140 | –
COc1ccc(CN(C)C(=O)c2cc(-c3ccccc3)nc3ccc(C)cc23)c(OC)c1OC | ? | – | · | – | – | –
CN1CCN(CCC(=O)N2c3ccccc3Sc3ccc(Cl)cc32)CC1 | ? | – | – | – | – | –
Cc1ccccc1OCC(=O)NNC(=O)C1CCN(c2ncnc3sc(C)c(C)c23)CC1 | – | – | · | – | – | -68
